Hit rate of the full screen: of about 420,000 compounds, about 64,000 (15%) were called active. Roughly 27% stayed inconclusive and do not appear here. Not all results are given here. Values without a mark were called inactive. Calls follow the shape of the dose curve; as a rule, active = well fitted inhibition curve with a large enough effect; inconclusive = small, poorly fitted or top-dose-only effect; inactive = flat fitted curve, though single readings scatter. Peptide text beside a SMILES is read from it.
test: qHTS for Inhibitors of human tyrosyl-DNA phosphodiesterase 1 (TDP1): qHTS in cells in absence of CPT; conditions: DT40 Tdp1-/- hTDP1 cells, no CPT, ATP luminescence, 48 h; activity change, negative = growth inhibition: at 46.2 µM (top of the series); also: nearly all actives have a fitted effect of over 55% in size
Procedure, shortened: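 Readout: luminescence from CellTiter-Glo after 30 min in the dark at RT. Cells: DT40 Tdp1-/- with stable hTDP1, 400/well. Exposure: compounds alone, ≥48 hr, 37 °C.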
% is scaled to controls: 0 for no effect and ±100 for the full control effect; potency is read from the fitted curve at half-maximal effect.

SMILES	activity change, negative = growth inhibition [%]	Potency
CCN(CC)S(=O)(=O)c1cccc(C(=O)NCC(=O)OCC(=O)NCc2ccccc2)c1	-25.2	
Oc1cccc(/C=N/Nc2ccc(Cl)nn2)c1O		0.13 µM (active)
OCCC1CN(Cc2cccc(O)c2)CCN1CCc1ccccc1 (stereo unspecified)	-27	
CN1CCC(=NNC(=O)c2ccc(N(Cc3ccc(Cl)cc3)S(C)(=O)=O)cc2)CC1	-7.52	
c1ccc(CCN2CN=C(Nc3nc4ccccc4o3)NC2)cc1	-27.1	
O=C(C[C@H]1C[C@H]2c3cc(NS(=O)(=O)c4ccc(F)cc4)ccc3O[C@H]2[C@H](CO)O1)NCc1cc(F)ccc1F		18.4 µM (active)
CCc1cccc(NC(=O)C2CCCN(S(=O)(=O)c3ccc4[nH]c(=O)ccc4c3)C2)c1 (stereo unspecified)	-3.92	
COC(=O)[C@@]1(Cc2ccc(F)cc2)[C@H]2c3cc(C(=O)N4CCCC4)n(Cc4ccc(OC(F)(F)F)cc4)c3C[C@H]2CN1C(=O)c1ccccc1		18.4 µM (active)
Cc1ccc(S(=O)(=O)Nc2nc(N)n(-c3ccccc3)n2)cc1	-9.97	
Cc1ccc(O)c(NC(=O)c2cc(-c3ccco3)on2)c1	-20.7	
C/C(=N\Nc1ccc(Cl)nn1)c1ccccc1O		0.58 µM (active)
O=S(=O)(NCC(c1ccco1)N1CCOCC1)c1cc(F)ccc1F (stereo unspecified)	-9.31	
O=C(Cc1ccc(Br)cc1)NCCc1ccccc1	-19.9	
COc1ccc(CCNC(=O)c2cc(-c3ccc4c(c3)OCO4)on2)cc1OC	11.6	
CN(C(=O)c1ccccn1)c1nnc(-c2ccccn2)s1	-6.67	
CC(C)CCNc1nc(N2CCCC2)c2c(c1C#N)CCN(C)C2		23.1 µM (active)
Fc1ccc(/C=N/Nc2nc(-c3cccnc3)nc3ccccc23)cc1		16.4 µM (active)
COc1ccc(NC(=O)CN2C(=O)NC(C)(c3ccccc3)C2=O)cn1 (stereo unspecified)	5.71	
CS(=O)(=O)N1CCN(C(=O)c2cc3ccccc3oc2=O)CC1	-3.02	
CSc1ncc(Cl)c(C(=O)Nc2cc(C)ccc2C)n1	15.7	
CC[C@H](C)C(=O)N[C@H]1CCCN1C(=O)/C=C/c1ccccc1	7.88	
CCN1CCN(c2nc(Nc3cc(OC)ccc3OC)nc(Nc3cc(OC)ccc3OC)n2)CC1		23.1 µM (active)
CN1CCN(c2ccc(S(=O)(=O)N3CCOCC3)cc2NC(=O)CCc2ccccc2)CC1	10.5	
CCOc1ccc(C2CC(=O)c3c([nH]c(C(=O)OCc4ccccc4)c3C)C2)cc1 (stereo unspecified)		13 µM (active)
Cc1[nH]c2ccccc2c1C(=O)CSCC(=O)O	-16.8	
CC(C)NC(=O)C(=O)NCCN1CCN(S(=O)(=O)c2ccc(Cl)cc2)CC1	-1.35	

SMILES	activity change, negative = growth inhibition [%]	Potency
CC1Cc2cc(/C(O)=C3\C(=O)C(=O)N(Cc4cccnc4)C3c3ccccc3F)ccc2O1 (stereo unspecified)	37.3	
CCc1nnc(NC(=O)CCC(=O)N2CCN(c3cc(C)ccc3C)CC2)s1	-7.76	
C=CCn1c(CSc2nc3ccccc3s2)nnc1SCC(=O)NCc1ccco1	1.91	
COc1ccccc1-c1cc(C(F)(F)F)nc(S(=O)(=O)CCCC(=O)Nc2ccc(F)cc2F)n1		3.66 µM (active)
Cc1ccc(CNC(=O)COc2ccc(S(=O)(=O)NC(C)C)cc2)cc1	-10.9	
O=C(NCc1cccs1)c1ccc(Br)o1	11.6	
CCOC(=O)c1cc(NC(=O)c2cccnc2)cc(C(=O)OCC)c1	-5.59	
CC(=O)Nc1ccc(S(=O)(=O)Oc2ccc(Br)cc2C(=S)N2CCOCC2)cc1	-11.6	
Cc1cc(N=Nc2ccc3ccccc3c2)ccc1O	-5.46	
O=C(c1ccc(NS(=O)(=O)c2ccc3[nH]c(=O)[nH]c3c2)cc1)N1CCCCC1	-0.463	
CCCC(=O)Nc1c(O)c2ccccc2[nH]c1=O	-2.3	
Cc1cccc(CSc2nc3c(c(=O)n2C)SCC3)c1		14.6 µM (active)
COc1cc(C(=O)N2CCOC23CCN(Cc2ccccc2)CC3)cc(OC)c1OC	-18.3	
Cc1cc(C)n(-c2nc(O)cc(=O)[nH]2)n1	8.33	
CCCNC(=O)CCC(=O)N1Cc2ccccc2Oc2ncccc21	-4.93	
CC(=O)c1cc(CN2CCC(n3nccc3NC(=O)c3ccccc3Cl)CC2)cs1	-16.4	
Cc1ccc2c(Cl)c(C(=O)Nc3nn[nH]n3)sc2c1	-28.5	
Brc1ccc(C2CC(c3ccccc3)=Nc3ccccc3N2)cc1 (stereo unspecified)		23.1 µM (active)
C=CCN(CC=C)S(=O)(=O)c1ccc(C(=O)Nc2sc3c(c2C(N)=O)CCCCC3)cc1		13 µM (active)
COc1ccc(/C=C(\C#N)C(=O)OCC(=O)N(C)C2CCS(=O)(=O)C2)cc1 (stereo unspecified)	6.36	
Cc1cc(=O)oc2c3c(cc(OCC(=O)N[C@H](C(=O)O)c4ccccc4)c12)OC(C)(C)CC3	-17.6	
Cc1ccc2c(C)c(C(=O)N(C)Cc3ccncn3)oc2c1C	15.4	
Cc1cc(Nc2cccc(C(F)(F)F)c2)nc2ccc(NC(=O)c3ccc(=O)[nH]c3)cc12		4.61 µM (active)
Cc1ccc(S(=O)(=O)N2CCN(C(=O)c3cc(S(=O)(=O)N4CCOCC4)ccc3F)CC2)cc1	-16.8	
CCCc1nnc(NC(=O)CCC(=O)N2CCN(S(=O)(=O)c3ccc(OC)cc3)CC2)s1	-9.79	
CN(CC#CCC(c1ccccc1)c1ccccc1)C(C)(C)C		17.8 µM (active)

SMILES	activity change, negative = growth inhibition [%]	Potency
O=C(Nc1cc(-c2nn(CC(=O)N3CCCCC3)c(=O)c3ccccc23)ccc1N1CCOCC1)c1ccc(Cl)cc1	-22	
Cc1ccc(Cl)cc1NC(=O)CSc1nccn1C	-0.404	
Cc1ccc(C(=O)Nc2ccccc2C(=O)NC2CCCCC2)cc1S(=O)(=O)N1CCOCC1		18.4 µM (active)
CC[C@H](C)CCCCC(=O)N[C@@H](CCN)C(=O)N[C@H](C(=O)N[C@@H](CCN)C(=O)N[C@H]1CCNC(=O)[C@H]([C@@H](C)O)NC(=O)[C@H](CCN)NC(=O)[C@H](CCN)NC(=O)[C@H](CC(C)C)NC(=O)[C@@H](CC(C)C)NC(=O)[C@H](CCN)NC1=O)[C@@H](C)O (HELM PEPTIDE1{[CC[C@H](C)CCCCC(=O)[*:2]].[Dab].T.[Dab].[Dab].[Dab].[dL].L.[Dab].[Dab].T}$PEPTIDE1,PEPTIDE1,5:R3-11:R2$$$V2.0)	-2.38	
CC(C)(C)NC(=O)/C(=C/c1cccnc1)NC(=O)c1ccco1	2.45	
CCOC(=O)c1ccc(NC(=O)Cn2c(=O)cc(C)c3c(C)nn(-c4cccc(F)c4)c32)cc1		18.4 µM (active)
COc1ccc(C2CC(=O)Nc3sc(=N)c4c(N)c(C#N)c(N)nc4c32)cc1OC (stereo unspecified)	-15.6	
Cc1cccc(CSc2nnc(NC(=O)CSc3nnc(C)s3)s2)c1	-17	
O=C(COc1ccccc1)NCc1ccc2c(c1)OCO2	-28.8	
Cc1nc(SCc2ccc(F)cc2)c([N+](=O)[O-])[nH]1	-10.3	
CC1(C)C2CCC13CS(=O)(=O)NC3C2 (stereo unspecified)	-2.28	
C/C(=N\NC(=O)c1cccnc1)c1ccc(-n2ccnc2)cc1	-4.41	
Cc1ccc2c(C)c(C(=O)N3CCC(N4CCC(C(=O)NC5CC5)CC4)CC3)oc2c1	-6.02	
COc1ccc2[nH]cc(CCNc3nc(-c4cccc(NS(C)(=O)=O)c4)nc4ccccc34)c2c1		13 µM (active)
CCN(CC)S(=O)(=O)c1ccc(NC(=O)c2cnc(C)cn2)cc1	3.23	
Cc1nc(NNC(=O)c2ccccc2)cc(-c2ccccc2)n1	-10.7	
COC(=O)Nc1ncc(CN2C(=O)c3ccccc3C2=O)s1	-5.56	
CC(CO)(CO)NC(=O)c1ccc(=O)[nH]n1	7.23	
COC(=O)c1ccc(NCc2cc(O)ccc2O)cc1		4.61 µM (active)
CCNc1c(NS(=O)(=O)c2ccc(C3CCCCC3)cc2)c(=O)oc2ccccc12		16.4 µM (active)
Cc1cc(C)cc(OCc2nnc(SCC(=O)Nc3ccccc3)o2)c1	-0.595	
CC1CCCCC1NC(=O)Cn1c(=O)cnc2ccccc21 (stereo unspecified)	-4.01	
COC(=O)C1=C(C(=O)OC)C2(OC1c1ccc(Br)cc1)C(=O)c1ccccc1C2=O (stereo unspecified)	9.73	
COCc1c(C(=O)N/N=C/C2CC=CCC2)nnn1-c1nonc1N (stereo unspecified)	-17.3	
C=CCC(Nc1ccccc1)c1cccc(OC)c1OC (stereo unspecified)	-27.1	
CNS(=O)(=O)c1cccc(C(=O)NCC2CCCCC2)c1	20	

SMILES	activity change, negative = growth inhibition [%]	Potency
CC(=O)c1cccc(NC(=O)N2CCCC2C(=O)NCCC(C)C)c1 (stereo unspecified)	-8.59	
COc1ccc(S(=O)(=O)NC(C)C(=O)N2CCCCCC2)cc1 (stereo unspecified)	12.3	
CC(=O)Nc1ccc(N2C(=O)CCC2=O)cc1C	-6.41	
Cn1nnc2cc(C(=O)NCCC3=CCCCC3)ccc21	-28	
Cc1cc(C(F)F)nn1CC(=O)NC1CCCCCC1	2.11	
O=C(Cn1c(=O)sc2ccccc21)Nc1ccc2c(c1)OCCO2	-13.3	
Cc1cc(C)c(S(=O)(=O)c2ccccc2)c(OC(=O)c2c(F)cccc2Cl)n1	-16.8	
CC(=O)[C@@]12O[C@@H]1C[C@H]1[C@@H]3CC[C@H]4C[C@@H](O)CC[C@]4(C)[C@H]3CC[C@@]12C	-1.05	
Cc1ccccc1Nc1nc(N)nc(CSc2nnc3ccccn23)n1	2.48	
N#Cc1c(-c2ccc(Cl)cc2)c2c([nH]c1=S)CCCC2	-8.76	
CCOc1ccc(CNC(=O)c2ccc3c(c2)nnn3C2CCCC2)cc1	-25	
CN(C)c1ccc(NC(=O)CSc2n[nH]c(-c3ccco3)n2)cc1	-11.6	
COC(=O)C(C)Oc1ccc2c(c1)O/C(=C\c1cccc(Br)c1)C2=O (stereo unspecified)	-24.3	
O=C(c1ccc(F)cc1)N1CCCC(C(=O)N2CCCCC2)C1 (stereo unspecified)	4.71	
N#CC1(NC(=O)COc2ccc3oc4ccccc4c3c2)CCCCC1	-3.82	
CC(C)c1c(O)nc(SCCOc2ccc(Cl)cc2)[nH]c1=O	-29.7	
O=C(OCCOCn1cc(Br)c(=O)[nH]c1=O)c1ccccc1	-9.32	
COc1ccc(NC(=O)C2(C)Cc3c(-c4cccc(NC(C)=O)c4)ccnc3O2)cc1 (stereo unspecified)		1.16 µM (active)
COc1ccccc1OCC(=O)OCc1cc(-c2ccco2)on1	-9.05	
Cc1ccc(S(=O)(=O)N2CCC(C(=O)NCC3CCCO3)CC2)cc1 (stereo unspecified)	0.855	
Nc1scc(-c2ccncc2)c1Cl	-16.4	
CCCN(Cc1cc2cccc(C)c2[nH]c1=O)S(C)(=O)=O	9.52	
Cc1c(Nc2cc(N3CCCC(C)C3)c3nonc3c2[N+](=O)[O-])c(=O)n(-c2ccccc2)n1C (stereo unspecified)	10.8	
